{"source": "paper PMC4336329", "about": "(PLoS ONE, 2015)", "note": "Among all 310,000 compounds or so, about 14,000 (4.5%) showed an effect of 50% or more. The effect is printed as a negative number. Many of the other results were omitted from the sample, so strong results are more common in it than they were.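 Note: peak tail current of the secondary pulse compared with the same well before compound.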"}
{"molecular_target": "human ether-à-go-go-related gene (hERG) potassium channel (human, UniProt Q12809)", "sequence (Q12809 whole entry, looked up)": "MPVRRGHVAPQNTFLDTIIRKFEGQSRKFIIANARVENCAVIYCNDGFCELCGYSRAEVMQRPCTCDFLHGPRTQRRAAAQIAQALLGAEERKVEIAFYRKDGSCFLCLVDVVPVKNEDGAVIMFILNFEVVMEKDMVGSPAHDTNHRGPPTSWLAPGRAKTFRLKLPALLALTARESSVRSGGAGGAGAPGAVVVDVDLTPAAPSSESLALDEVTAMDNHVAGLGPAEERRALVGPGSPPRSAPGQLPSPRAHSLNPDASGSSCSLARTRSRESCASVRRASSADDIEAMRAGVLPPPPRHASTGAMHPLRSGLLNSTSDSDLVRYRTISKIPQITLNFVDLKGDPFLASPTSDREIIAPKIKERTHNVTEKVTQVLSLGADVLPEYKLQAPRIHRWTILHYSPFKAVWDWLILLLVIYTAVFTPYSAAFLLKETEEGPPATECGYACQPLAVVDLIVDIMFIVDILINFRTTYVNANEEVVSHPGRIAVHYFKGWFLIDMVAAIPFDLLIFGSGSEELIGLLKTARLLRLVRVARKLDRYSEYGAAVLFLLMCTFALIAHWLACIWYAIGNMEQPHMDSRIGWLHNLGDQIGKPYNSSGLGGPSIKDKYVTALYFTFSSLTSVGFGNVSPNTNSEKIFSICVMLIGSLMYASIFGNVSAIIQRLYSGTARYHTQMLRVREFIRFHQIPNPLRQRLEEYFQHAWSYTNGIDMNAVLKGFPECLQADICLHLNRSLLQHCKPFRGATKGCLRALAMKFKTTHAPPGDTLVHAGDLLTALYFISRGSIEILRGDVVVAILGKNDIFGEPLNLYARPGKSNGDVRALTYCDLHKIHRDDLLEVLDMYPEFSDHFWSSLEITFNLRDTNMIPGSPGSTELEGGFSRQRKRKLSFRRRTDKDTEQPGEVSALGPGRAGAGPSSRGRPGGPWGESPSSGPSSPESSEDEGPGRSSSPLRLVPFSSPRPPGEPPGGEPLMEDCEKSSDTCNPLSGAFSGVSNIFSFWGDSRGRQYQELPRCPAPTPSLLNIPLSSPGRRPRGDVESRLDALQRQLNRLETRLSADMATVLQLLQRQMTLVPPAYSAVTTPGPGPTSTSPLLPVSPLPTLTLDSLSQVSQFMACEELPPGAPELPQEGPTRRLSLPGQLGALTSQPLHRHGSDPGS", "assay": "primary screen, population patch clamp on CHO cells stably expressing hERG; higher = less effect of the substance", "units": {"hERG current change (%, negative = inhibition) at 10uM": "%"}}
{"smiles": "COc1ccc(-n2nc([N+](=O)[O-])c(=NC3CCN(Cc4ccccc4)CC3)n2O)cc1", "hERG current change (%, negative = inhibition) at 10uM": -39.8}
{"smiles": "Cc1ccc(CCN2C(Nc3ccccc3)=NC[C@@H]2C)cc1", "hERG current change (%, negative = inhibition) at 10uM": -35.9}
{"smiles": "O=C1COc2ccc(S(=O)(=O)N3CCCCC3)cc2N1", "hERG current change (%, negative = inhibition) at 10uM": 20}
{"smiles": "Cc1cc(Nc2ccc(F)cc2C)n2ncnc2n1", "hERG current change (%, negative = inhibition) at 10uM": -4.78}
{"smiles": "CC(=O)NC(Cc1ccc(F)c(F)c1)C(=O)NC1CCN(c2nnnn2-c2ccccc2)CC1", "note": "(stereo not drawn)", "hERG current change (%, negative = inhibition) at 10uM": -54.6}
{"smiles": "O=[N+]([O-])c1ccc(OCC(O)CNCCNc2nccc(C(F)(F)F)n2)cc1", "note": "(stereo not drawn)", "hERG current change (%, negative = inhibition) at 10uM": -79.2}
{"smiles": "COc1cccc(NC(=O)CN2CCC(C)CC2)c1", "hERG current change (%, negative = inhibition) at 10uM": 1.52}
{"smiles": "Cc1nn(Cc2ccccc2Cl)c(C)c1C(=O)OCC(=O)N1CC(C)OC(C)C1", "note": "(stereo not drawn)", "hERG current change (%, negative = inhibition) at 10uM": 1.43}
{"smiles": "COc1ccc(N(CC(O)Cn2nnc3ccccc32)S(=O)(=O)c2ccc(C)cc2)cc1", "note": "(stereo not drawn)", "hERG current change (%, negative = inhibition) at 10uM": -64.6}
{"smiles": "Cc1nnc(C)c2c(C)n(C(c3ccccc3)c3ccccc3)c(C)c12", "hERG current change (%, negative = inhibition) at 10uM": -71.4}
{"smiles": "COC1(OC)N=C(N)C2(C#N)C(c3ccc(C)cc3)C12C#N", "note": "(stereo not drawn)", "hERG current change (%, negative = inhibition) at 10uM": 10.1}
{"smiles": "CCCNC(=O)N1CCN(c2nc(C(C)C)c3c(c2C#N)CC(C)(C)OC3)CC1", "hERG current change (%, negative = inhibition) at 10uM": 4.84}
{"smiles": "NS(=O)(=O)c1ccc2nc(NC(=O)c3ccncc3)sc2c1", "hERG current change (%, negative = inhibition) at 10uM": 13.9}
{"smiles": "Cc1ccc(NC(=O)C(C)Sc2nnc(C)n2C2CC2)cc1S(=O)(=O)N1CCOCC1", "note": "(stereo not drawn)", "hERG current change (%, negative = inhibition) at 10uM": -13.9}
{"smiles": "CCc1ccc(OCC(=O)N2CCN(CC(=O)Nc3ccccc3Cl)CC2)cc1", "hERG current change (%, negative = inhibition) at 10uM": -80.7}
{"smiles": "Cc1cccc(CSCc2ccc(C(=O)NC3CCCC3)o2)c1", "hERG current change (%, negative = inhibition) at 10uM": -55.5}
{"smiles": "COc1ccc(/C=N/NC(=O)C(C)Sc2ccccn2)cc1[N+](=O)[O-]", "note": "(stereo not drawn)", "hERG current change (%, negative = inhibition) at 10uM": -7.8}
{"smiles": "COC(=O)C1C(=O)C2=C(CC1C)Nc1ccccc1NC2c1ccc(C)s1", "note": "(stereo not drawn)", "hERG current change (%, negative = inhibition) at 10uM": 12.8}
{"smiles": "O=C(Cc1n[nH]c(=O)c2ccccc12)NC(c1ccccc1)c1ccccc1", "hERG current change (%, negative = inhibition) at 10uM": 6.6}
{"smiles": "CC(C)(C)NC(=O)CSc1nc(O)cc(=O)n1-c1ccccc1F", "hERG current change (%, negative = inhibition) at 10uM": 6.39}
{"smiles": "CN(C(=O)CSC1=Nc2ccccc2C2=NC(c3ccccc3)C(=O)N12)C1CCCCC1", "note": "(stereo not drawn)", "hERG current change (%, negative = inhibition) at 10uM": -73}
{"smiles": "CN(C)c1ccc(C(CNC(=O)Cc2cccc3ccccc23)N(C)C)cc1", "note": "(stereo not drawn)", "hERG current change (%, negative = inhibition) at 10uM": -32.8}
{"smiles": "Cl.N=c1n(CCCOc2ccc(F)cc2)c2ccccc2n1CC(N)=O", "hERG current change (%, negative = inhibition) at 10uM": -41.6}
{"smiles": "COc1ccc(/C=C2/C(=O)NC(=S)N(C3CC3)C2=O)cc1CN1C(=O)c2ccccc2C1=O", "hERG current change (%, negative = inhibition) at 10uM": -8.62}
{"smiles": "COc1ccc2cc([C@@H](C)C(=O)[O-])ccc2c1.[Na+]", "hERG current change (%, negative = inhibition) at 10uM": -2.41}
{"smiles": "[N-]=[N+]=NC[C@H](Cc1ccccc1)N1CC[C@@H](OCc2ccccc2)CCC1=O", "hERG current change (%, negative = inhibition) at 10uM": -13.3}
{"smiles": "CCCn1ncc([C@@H]2C[C@H]3CN(Cc4cccc(Cl)c4)C(=O)[C@]34CCCN24)c1C", "hERG current change (%, negative = inhibition) at 10uM": -43.6}
{"smiles": "COc1ccc(CCC(=O)NCc2cn3ccsc3n2)cc1", "hERG current change (%, negative = inhibition) at 10uM": 13}
{"smiles": "Cc1ccc(N(CC(O)CN(C)C)S(=O)(=O)c2ccccc2)cc1.Cl", "note": "(stereo not drawn)", "hERG current change (%, negative = inhibition) at 10uM": -68.1}
{"smiles": "CCn1c(SCC(=O)Nc2ccccc2OC)nc2ccccc2c1=O", "hERG current change (%, negative = inhibition) at 10uM": -11.9}
{"smiles": "COc1cc(OC)c(OC)cc1CCC(C)NC(=O)Cc1ccccc1", "note": "(stereo not drawn)", "hERG current change (%, negative = inhibition) at 10uM": 5.68}
{"smiles": "Cc1ccc(C)c(N2CCN(C(=O)C3CCCN(S(=O)(=O)c4c(C)noc4C)C3)CC2)c1", "note": "(stereo not drawn)", "hERG current change (%, negative = inhibition) at 10uM": -11.1}
{"smiles": "COc1ccc(/C=N\\NC(=O)c2cc(O)c(O)c(O)c2)cc1CN1CCN(c2ccc(F)cc2)CC1", "hERG current change (%, negative = inhibition) at 10uM": 14.6}
{"smiles": "CCc1ccc(CCC(=O)Nc2ccc(C)c(C)c2)o1", "hERG current change (%, negative = inhibition) at 10uM": -20.8}
{"smiles": "COCCCNC(=O)c1cc(Sc2ccc(F)cc2)nc2ccccc12", "hERG current change (%, negative = inhibition) at 10uM": -26.9}
{"smiles": "CCCCCC(O)(CCN1CCCCC1)c1ccc(OCC)cc1.Cl", "note": "(stereo not drawn)", "hERG current change (%, negative = inhibition) at 10uM": -77.1}
{"smiles": "Cc1ccc(C)c(NC(=S)N2CCC(NC(=O)C3CCCCC3)CC2)c1", "hERG current change (%, negative = inhibition) at 10uM": 4.41}
{"smiles": "CCOc1ccccc1-c1nnc(SCC(=O)NC2(C#N)CCCC2)o1", "hERG current change (%, negative = inhibition) at 10uM": -19.2}
{"smiles": "COc1ccccc1NC(=O)CSc1nc2nc(C)cc(C)c2c(=O)[nH]1", "hERG current change (%, negative = inhibition) at 10uM": 4.82}
{"smiles": "COc1ccc(OC)c(Nc2nc(-c3ccc(O)c(O)c3)cs2)c1", "hERG current change (%, negative = inhibition) at 10uM": 10.8}
{"smiles": "Cc1cccc(OCCn2c(=O)n(C)c3ccccc32)c1", "hERG current change (%, negative = inhibition) at 10uM": -13.6}
{"smiles": "CCCCn1c(N)c(N(CCOC)C(=O)CSCc2c(C)noc2C)c(=O)[nH]c1=O", "hERG current change (%, negative = inhibition) at 10uM": 17.1}
{"smiles": "O=C(c1ccc(Cl)c(S(=O)(=O)N2CCOCC2)c1)N1CCN(Cc2ccccc2)CC1", "hERG current change (%, negative = inhibition) at 10uM": -25.3}
{"smiles": "O=C(Cn1c(-c2cscn2)nc2ccccc21)Nc1ccc(Cl)cc1", "hERG current change (%, negative = inhibition) at 10uM": -7.59}
{"smiles": "Cc1ccnc(NC(=O)C2CCCN(c3ncnc4c3nc3n4CCCCC3)C2)c1", "note": "(stereo not drawn)", "hERG current change (%, negative = inhibition) at 10uM": -45.6}
